In the supplement of paper PMC13380429:

Experiments:
[1] = test system: Vero E6 infected with SARS-CoV-2; experiment: morphology score (similarity to uninfected cells); higher = more like uninfected cells; settings: 24 h
[2] = test system: Vero E6 infected with SARS-CoV-2; experiment: SARS-CoV-2 infection rate relative to infected DMSO; higher = more infection, active = 60 or less; settings: 24 h

| Structure (SMILES) | morphology score [1] | SARS-CoV-2 infection rate [2] |
| --- | --- | --- |
| Cc1ccc2c(c1)c1c(n2CCc2ccc(C)nc2)CCN(C)C1 [latrepirdine] (10 µM) | 0.241 | 96.5% (inactive) |
| COc1cc(C(=O)NCC2(N(C)C)CCCC2)cc(OC)c1OCc1ccccc1 (10 µM) | 0.334 | 77.5% (inactive) |
| Cn1cc(-c2cnc3ccc4ccc(CS(=O)(=O)NCc5ccccn5)cc4c(=O)c3c2)cn1 (10 µM) | 0.0342 | 106% (inactive) |
| CC(c1cc2ccccc2s1)N(O)C(N)=O (stereo not drawn) [zileuton] (10 µM) | 0.0704 | 98.5% (inactive) |
| NC(Cc1ccc(I)cc1)C(=O)O (stereo in doubt) [4-iodo-L-phenylalanine] (10 µM) | 0.202 | 105% (inactive) |
| CC(C(=O)O)c1cccc(C(=O)c2ccccc2)c1 (stereo not drawn) [ketoprofen] (10 µM) | 0.173 | 102% (inactive) |
| CC(C)(C)Cn1c(N)nc2ccc(-c3[nH]c(C(C)(C)C)nc3-c3ccc(F)cc3)nc21 (10 µM) | -0.205 | 111% (inactive) |
| O=C(c1cccc(Cl)c1F)N1CCN(Cc2cccc(Nc3nccs3)n2)CC1 (0.833333 µM) | 0.202 | 107% (inactive) |
| Cn1cnc(N)c2ncnc1-2 [3-methyladenine] (10 µM) | 0.258 | 93% (inactive) |
| O=C(O)/C=C/c1ccc(-c2ccc(O)c(C34CC5CC(CC(C5)C3)C4)c2)cc1 [adarotene] (10 µM) | 0.00299 | 100% (inactive) |
| CC(C)CCN1c2nc(Nc3cc(F)c(O)c(F)c3)ncc2N(C)C(=O)[C@@H]1C (0.833333 µM) | 0.164 | 106% (inactive) |
| N[C@@H](C[C@@H](F)C(=O)O)C(=O)O (10 µM) | 0.0323 | 110% (inactive) |
| Cc1cccc(OCC(O)CNC(C)(C)C)c1C (stereo not drawn) [xibenolol] (10 µM) | 0.0955 | 97.5% (inactive) |
| C[C@@H](NCc1cc(Br)cc2nc(O)c(O)nc12)P(=O)(O)O (10 µM) | 0.0389 | 101% (inactive) |
| CO[C@@H]1[C@H](O)[C@@H](CO)O[C@H]1n1cnc2c(NC3CCCCC3)ncnc21 (10 µM) | -0.0183 | 108% (inactive) |
| Cc1c(N)cccc1Cn1ccc(OCCc2cccs2)cc1=O (10 µM) | 0.0738 | 102% (inactive) |
| CO[C@H]1/C=C/O[C@@]2(C)Oc3c(C)c(O)c4c(O)c(c5c(nc6cc(C)ccn65)c4c3C2=O)NC(=O)/C(C)=C\C=C\[C@H](C)[C@H](O)[C@@H](C)[C@@H](O)[C@@H](C)[C@H](OC(C)=O)[C@@H]1C [rifaximin] (10 µM) | 0.0779 | 108% (inactive) |
| Fc1cc(F)c2c(c1)[C@H]1C=CC[C@H]1C(c1cccnc1)N2 (stereo partly drawn) [Golgicide A] (0.833333 µM) | 0.281 | 104% (inactive) |
| C[C@@H](c1nc(-c2ccc(C#N)cc2)cs1)[C@](O)(Cn1cncn1)c1cc(F)ccc1F [isavuconazole] (10 µM) | -0.116 | 113% (inactive) |
